Bioassay records from PubChem.
PAFAH2 FP inh = PAFAH2 enzyme inhibitors, primary screen, biochemical, fluorescence polarization, human | recombinant PAFAH2, FP-rhodamine activity probe | inhibition, % at 3.39 µM | 340,000 compounds, 0.99% hits | AID 492956, 2010;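 active means inhibition above the mean over all tested compounds plus 3 SD, cut at about 30% in these data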;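 further: inhibitors block probe labeling of enzyme so polarization drops; 0% = enzyme with DMSO and 100% = wells lacking PAFAH2 protein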
EBNA-1 inhibitor = EBNA-1 DNA-binding inhibitors, primary screen, biochemical, fluorescence polarization; AID 1950, 2009; 300,000 compounds, 0.34% hits; inhibition, % at 14.8 µM; in the data active means inhibition above about 28%
ZTA counter = blocks Epstein-Barr virus ZTA, an EBNA-1 counter-screen | inhibition, % at 11 µM | ZTA-DNA binding, fluorescence polarization | 320,000 compounds, 0.15% hits; in the data active means inhibition above about 33%
PAFAH1B2 inh = PAFAH1B2 enzyme inhibitors, primary screen, biochemical, fluorescence polarization, human | Platelet-activating factor acetylhydrolase IB subunit alpha2 (Homo sapiens), P68402 | recombinant PAFAH1B2, FP-rhodamine activity probe | inhibition, % at 3.39 µM | 340,000 compounds, 1.2% hits;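 active means inhibition above the mean of all tested compounds plus 3 SD, cut at about 24% in these data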;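 further: 0% = enzyme with DMSO and 100% = wells lacking PAFAH1B2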
Target sequence (P68402 whole entry, looked up): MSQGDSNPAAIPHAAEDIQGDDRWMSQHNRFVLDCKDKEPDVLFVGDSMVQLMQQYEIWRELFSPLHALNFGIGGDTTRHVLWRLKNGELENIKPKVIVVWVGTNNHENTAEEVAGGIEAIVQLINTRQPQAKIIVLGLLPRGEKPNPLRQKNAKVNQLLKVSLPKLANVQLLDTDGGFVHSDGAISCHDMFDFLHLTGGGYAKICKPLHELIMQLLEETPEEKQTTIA
rCAG RNA binder = binders of r(CAG) RNA repeats, primary screen, biochemical, fluorescence. AID 651821, 2012. inhibition, % at 3 µM. 370,000 compounds, 1.3% hits. r(CAG) RNA repeat, TO-PRO-1 dye displacement fluorescence;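 active means inhibition above the plate cutoff, the mean of all test compounds on that plate plus 3 SD, cut at about 35% in these data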;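 further: 0% = DMSO alone and 100% = 100 µM mitoxantrone as full dye displacement; higher means more dye released from RNA so lower well fluorescence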
PAFAH1B3 inh = PAFAH1B3 enzyme inhibitors, primary screen, biochemical, fluorescence polarization, human | Platelet-activating factor acetylhydrolase IB subunit alpha1 (Homo sapiens), Q15102 | recombinant PAFAH1B3, FP-rhodamine probe | inhibition, % at 3.39 µM | 340,000 compounds, 0.28% hits;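 active means inhibition above the screen-wide average of all tested compounds plus 3 SD, cut at about 25% in these data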;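 further: 0% = enzyme with DMSO only and 100% = wells lacking PAFAH1B3 protein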
Target sequence (Q15102 whole entry, looked up): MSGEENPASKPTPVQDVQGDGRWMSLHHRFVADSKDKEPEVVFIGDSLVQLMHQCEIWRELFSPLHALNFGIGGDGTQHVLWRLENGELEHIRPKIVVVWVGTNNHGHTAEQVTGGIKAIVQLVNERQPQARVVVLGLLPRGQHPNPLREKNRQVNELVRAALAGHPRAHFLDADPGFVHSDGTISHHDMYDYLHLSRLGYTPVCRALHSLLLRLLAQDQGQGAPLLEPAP
* = called active by the depositor; nt = not tested or not shown. A selection: hits, their analogues and other compounds. The true share with any hit is near 2.9%.

SMILES	PAFAH2 FP inh	EBNA-1 inhibitor	ZTA counter	PAFAH1B2 inh	rCAG RNA binder	PAFAH1B3 inh
O=S1(=O)CCOC[C@H](c2ccccc2)N1Cc1ccccc1F	-5	4	-2	29*	-2	3
O=C(CN1CCN(S(=O)(=O)c2ccc(Br)cc2)CC1)c1ccc(O)c(O)c1	14	0	-1	29*	9	1
C[C@H](CO)N1C[C@H](C)[C@@H](CN(C)C(=O)Nc2ccc(C(F)(F)F)cc2)Oc2c(NC(=O)Nc3ccc(C(F)(F)F)cc3)cccc2C1=O	-51	nt	nt	51*	14	-41
Cc1cccc(OCC(=O)Nc2cc(NC(=O)COc3cccc(C)c3C)cc(C(=O)O)c2)c1C	-13	1	2	-8	5	-7
Cc1cccnc1NC(=O)c1ccc(S(=O)(=O)N2CCCC2)cc1	nt	nt	nt	nt	0	nt
CCOC(=O)c1ccccc1NC(=O)CSc1nnc(C)c(=O)[nH]1	7	-2	9	34*	2	12
CCCCOCCCNC(=O)C[C@@H]1C(=O)N(Cc2ccc(OC)cc2)C2=CCN(C(=O)OC(C)(C)C)C[C@]21C(=O)OCC	nt	nt	nt	nt	2	nt
NS(=O)(=O)c1cccc(NC(=O)CC23CC4CC(C2)CC(CC(=O)Nc2cccc(S(N)(=O)=O)c2)(C4)C3)c1	-4	1	-15	36*	15	7
S=C(NCc1ccccc1)Nc1ccc2cn[nH]c2c1	5	-8	-8	2	2	6
CC1C/C(=C\c2cccnc2)C(=O)/C(=C/c2cccnc2)C1 (stereo unspecified)	15	-8	44*	3	-3	8
COC1=C[C@H](C(=O)N[C@H]2CCCC[C@@H]2NC(C)=O)[C@H](C)[C@@H](c2ccccc2)CC1=O	nt	nt	nt	nt	7	nt
Cc1ccc2c(C)c(C(=O)Nc3ccc(S(N)(=O)=O)cc3)oc2c1C	-262	8	9	-165	20	-267
COC(=O)CSc1nnc(-c2cccs2)o1	nt	nt	nt	nt	-1	nt
Cc1cc(C)nc(SCC(=O)N/N=C/c2cccn2-c2cccc(C(F)(F)F)c2)n1	-1	3	7	-1	-4	5
O=c1[nH]c(CCl)nc2cc(-c3ccc(F)cc3)sc12	0	3	5	29*	5	3
COc1ccc(CNC(=O)Cc2c(C(=O)O)[nH]c3ccccc23)cc1	5	-2	7	25*	2	12
CC1(C)CCc2cc(S(=O)(=O)N3CCN(S(=O)(=O)c4c(F)cccc4F)CC3)ccc2O1	1	nt	nt	4	2	6
COc1cc(/C=N/n2cnnc2)ccc1OCCSc1ccc(C)cc1	0	-4	4	24*	4	1
COc1ccc(-c2nnc(Nc3nc4c(OC)cccc4s3)o2)c(OC)c1	13	6	0	4	51*	15
COc1ccccc1C(=O)NC1CCCCN(Cc2ccccc2C)C1=O (stereo unspecified)	nt	nt	nt	nt	-2	nt
CC1C/C(=N\NC(N)=S)c2cc(Cl)ccc2S1 (stereo unspecified)	nt	2	-8	nt	1	nt
CCOc1ccc(-c2cc3nc(C4CCN(C(=O)OC(C)(C)C)CC4)c(C(=O)O)cn3n2)cc1	-8	-2	15	-4	70*	-1
Cc1cccc(-c2nnc(SCc3cccc4ccccc34)n2-c2ccc(Cl)cc2)c1	nt	nt	nt	nt	8	nt
O=C(NC(=S)Nc1ccc(CN2CCCCC2)cc1)c1cccc(OCc2ccccc2)c1	-17	6	-3	1	-4	3
COc1cc(OC)c(OC)cc1/C=N/Nc1nc2ccccc2[nH]1	0	3	-6	7	9	2
SMILES	PAFAH2 FP inh	EBNA-1 inhibitor	ZTA counter	PAFAH1B2 inh	rCAG RNA binder	PAFAH1B3 inh
O=C(NC(n1ccc(=O)[nH]c1=O)C(Cl)(Cl)Cl)C12CC3CC(CC(C3)C1)C2 (stereo unspecified)	-4	-6	11	27*	-1	6
O=C1Nc2ccccc2-n2nnnc2C1N1CCN(C(=O)c2ccco2)CC1 (stereo unspecified)	nt	nt	nt	nt	6	nt
COc1cc2c(cc1OC)-c1cc(OCc3ccccc3Cl)nc(=O)n1CC2	86*	-1	7	-2	2	9
COc1cc(/C=N/Nc2ccccn2)ccc1O	0	5	0	4	-1	4
CCCCn1c(NC(=O)c2ccco2)c(S(=O)(=O)c2ccc(C)cc2)c2nc3ccccc3nc21	4	nt	nt	1	59*	-5
Cc1n[nH]c(=S)n1/N=C/c1ccc(OCc2ccc(Cl)cc2)cc1	10	3	8	28*	6	6
O=C(Nc1ccccc1NC(=O)c1ccc(F)cc1)c1ccc(F)cc1	-9	6	8	7	-2	-3
O=C(OCc1nnc(-c2ccc(Cl)cc2)o1)c1ccncc1	1	9	19	-1	7	4
O=C(O)CCc1ccc(S(=O)(=O)Nc2ccc(OCc3ccccc3)cc2)cc1	8	2	-14	12	23	9
O=S(=O)(c1ccc(-c2csc(Nc3ccc(F)cc3)n2)cc1)N1CCCC1	-14	7	17	-6	16	7
Cc1cc2ncc(-c3cccs3)nc2cc1C	0	nt	nt	-1	1	4
COC(=O)C1=CN(c2cccc(OCc3ccccc3)c2)C(N)=C(C#N)C1c1cccc(OC)c1OC (stereo unspecified)	nt	nt	nt	nt	6	nt
Cc1cc(Br)ccc1OCC(=O)NNC(=O)C(=O)Nc1ccccc1	11	8	8	27*	11	2
CCN(CC)CCNC(=O)c1cc2c(=O)n(C)c3ccccc3c2n1C	-1	0	12	-1	9	2
CCCCC1OC(CCc2ccccc2)CC2=C1C(=O)OC(C)(C)O2 (stereo unspecified)	nt	nt	nt	nt	0	nt
S=C(NCCc1ccc(Cl)cc1)NC1CC1	0	2	9	42*	-4	2
O=C(NCc1ccc(Cl)cc1)C(=O)NCC1OCCN1S(=O)(=O)c1cc(F)ccc1F (stereo unspecified)	3	9	1	30*	-2	0
CCC(NC(=S)NCc1ccc(F)cc1)c1ccc(C(C)C)cc1 (stereo unspecified)	-7	-2	0	29*	-4	-9
COC(=O)[C@]12C[C@H](CC(=O)N3CCN(C(=O)c4ccco4)CC3)C(=O)N(CCC3=CCCCC3)C1=C[C@H](C1CCCC1)O[C@@H]2C	nt	nt	nt	nt	2	nt
CC1=CC(c2ccccc2)n2nc(NS(=O)(=O)c3ccc(C)cc3)nc2N1 (stereo unspecified)	-5	0	11	8	13	-2
